PubChem BioAssay (EPA / NIEHS)
The source made the active and inactive calls. The calls were made as follows: active = hit-call score of the fitted dose curve at least 0.9, where 1 is the maximum; inactive = score below 0.9.

biological target: Nuclear respiratory factor 1 (Homo sapiens) (UniProt Q16656); experiment: ATG_NRF1_CIS: Attagene CIS-FACTORIAL HepG2 Assay for human Nuclear Respiratory Factor 1 (NRF1) Orphan Gene (AID 2282987); conditions: HepG2 NRF1 cis-element reporter, Attagene multiplex; actives raise or lower the signal
How it was run: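 Endogenous factor activity was captured via cis-element-driven reporter transcripts in HepG2 cells. Following 24 h chemical treatment, transcripts were quantified by RT-PCR and capillary electrophoresis.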

Nuclear respiratory factor 1 (Homo sapiens), sequence (Q16656 whole entry, looked up): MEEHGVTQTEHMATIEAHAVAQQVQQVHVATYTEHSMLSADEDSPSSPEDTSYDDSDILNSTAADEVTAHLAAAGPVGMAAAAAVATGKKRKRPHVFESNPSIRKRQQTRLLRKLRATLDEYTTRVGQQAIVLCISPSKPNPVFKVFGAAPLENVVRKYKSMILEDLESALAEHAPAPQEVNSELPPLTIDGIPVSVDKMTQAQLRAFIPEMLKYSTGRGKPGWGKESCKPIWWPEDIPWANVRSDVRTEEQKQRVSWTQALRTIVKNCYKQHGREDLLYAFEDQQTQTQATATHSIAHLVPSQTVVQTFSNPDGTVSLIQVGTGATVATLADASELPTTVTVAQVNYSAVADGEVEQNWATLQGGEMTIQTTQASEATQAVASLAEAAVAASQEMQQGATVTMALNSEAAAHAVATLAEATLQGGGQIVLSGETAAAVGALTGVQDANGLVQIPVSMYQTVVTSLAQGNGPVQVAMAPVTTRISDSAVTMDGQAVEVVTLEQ

| Structure (SMILES) | outcome | AC50 |
| --- | --- | --- |
| Clc1ccc(C(c2ccc(Cl)cc2)C(Cl)(Cl)Cl)cc1 | inactive | – |
| Nc1ccc(Oc2ccc(N)cc2)cc1 | inactive | – |
| ClC1=C(Cl)[C@]2(Cl)[C@H]3[C@H]([C@@H]4C=C[C@H]3C4)[C@@]1(Cl)C2(Cl)Cl | inactive | – |
| CCCCCOC(=O)c1ccccc1C(=O)OCCCCC | inactive | – |
| CC(C)(C)C(O)(CCc1ccc(Cl)cc1)Cn1cncn1 (stereo unspecified) | inactive | – |
| OCCOCCO | inactive | – |
| Brc1ccc(Oc2ccccc2)cc1 | inactive | – |
| ClC1=C(Cl)C2(Cl)C3C(Cl)C=CC3C1(Cl)C2(Cl)Cl (stereo unspecified) | inactive | – |
| CCC(C)c1ccc(O)cc1 (stereo unspecified) | inactive | – |
| c1ccc2c(c1)oc1ccccc12 | inactive | – |
| CCC12COCN1COC2 | inactive | – |
| c1ccc2c(c1)-c1cccc3cccc-2c13 | inactive | – |
| Nc1ccc(Cl)cc1N | inactive | – |
| O=C(Nc1ccccc1)c1ccccc1I | inactive | – |
| CCOC(=O)[C@]1(c2ccccc2)Oc2ccccc2[C@@H]1N | – | 58.2 µM (active) |
| CN(C)C(=O)Nc1ccc(Cl)cc1 | inactive | – |
| CCCCCCCCOC(=O)c1ccc(C(=O)OCCCCCCCC)c(C(=O)OCCCCCCCC)c1 | inactive | – |
| CN(C)c1ccc(C(=O)c2ccc(N(C)C)cc2)cc1 | inactive | – |
| Clc1ccc(C(c2ccc(Cl)cc2)C(Cl)Cl)cc1 | inactive | – |
| Nc1ccc(Cc2ccc(N)cc2)cc1 | inactive | – |
| Cc1cccc(N)c1N | inactive | – |
| O=P(OCCCl)(OCCCl)OCCCl | inactive | – |
| O=Cc1ccco1 | inactive | – |
| c1ccc(NNc2ccccc2)cc1 | inactive | – |
| Oc1ccccc1Cl | inactive | – |
| CC(C)COC(=O)c1ccccc1C(=O)OCC(C)C | inactive | – |
| O=[N+]([O-])c1ccc(Oc2ccc(Cl)cc2Cl)cc1 | inactive | – |
| N#CC(Br)Br | inactive | – |

system: not listed separately; experiment: ATG_NFI_CIS: Attagene CIS-FACTORIAL HepG2 Assay for human Nuclear Factor I (NFI) (AID 2282989); conditions: HepG2 cis-regulatory reporter, NFI response element transcription; actives raise or lower the signal
How it was run: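 After transient transfection of HepG2 with cis-promoter reporter constructs and 24 h dosing, RNA is reverse-transcribed, amplified, 6-FAM end-labelled and HpaI-digested before capillary analysis. Bidirectional curve fitting against DMSO.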

| Structure (SMILES) | AC50 | outcome |
| --- | --- | --- |
| Clc1ccc(C(c2ccc(Cl)cc2)C(Cl)(Cl)Cl)cc1 | 42.1 µM (active) | – |
| Nc1ccc(Oc2ccc(N)cc2)cc1 | – | inactive |
| ClC1=C(Cl)[C@]2(Cl)[C@H]3[C@H]([C@@H]4C=C[C@H]3C4)[C@@]1(Cl)C2(Cl)Cl | – | inactive |
| CCCCCOC(=O)c1ccccc1C(=O)OCCCCC | – | inactive |
| CC(C)(C)C(O)(CCc1ccc(Cl)cc1)Cn1cncn1 (stereo unspecified) | – | inactive |
| OCCOCCO | – | inactive |
| Brc1ccc(Oc2ccccc2)cc1 | 158 µM (active) | – |
| ClC1=C(Cl)C2(Cl)C3C(Cl)C=CC3C1(Cl)C2(Cl)Cl (stereo unspecified) | 186 µM (active) | – |
| CCC(C)c1ccc(O)cc1 (stereo unspecified) | – | inactive |
| c1ccc2c(c1)oc1ccccc12 | – | inactive |
| CCC12COCN1COC2 | – | inactive |
| c1ccc2c(c1)-c1cccc3cccc-2c13 | – | inactive |
| Nc1ccc(Cl)cc1N | – | inactive |
| O=C(Nc1ccccc1)c1ccccc1I | – | inactive |
| CCOC(=O)[C@]1(c2ccccc2)Oc2ccccc2[C@@H]1N | 46.4 µM (active) | – |
| CN(C)C(=O)Nc1ccc(Cl)cc1 | – | inactive |
| CCCCCCCCOC(=O)c1ccc(C(=O)OCCCCCCCC)c(C(=O)OCCCCCCCC)c1 | – | inactive |
| CN(C)c1ccc(C(=O)c2ccc(N(C)C)cc2)cc1 | – | inactive |
| Clc1ccc(C(c2ccc(Cl)cc2)C(Cl)Cl)cc1 | 60.5 µM (active) | – |
| Nc1ccc(Cc2ccc(N)cc2)cc1 | – | inactive |
| Cc1cccc(N)c1N | – | inactive |
| O=P(OCCCl)(OCCCl)OCCCl | – | inactive |
| O=Cc1ccco1 | – | inactive |
| c1ccc(NNc2ccccc2)cc1 | – | inactive |
| Oc1ccccc1Cl | – | inactive |
| CC(C)COC(=O)c1ccccc1C(=O)OCC(C)C | – | inactive |
| O=[N+]([O-])c1ccc(Oc2ccc(Cl)cc2Cl)cc1 | – | inactive |
| N#CC(Br)Br | – | inactive |
